The values below are quoted from earlier work in PubChem BioAssay AID977608.

In all, about 4,300 compounds went through this assay and about 4,300 (100%) were called active. Cut-off not given; nearly all actives show IC50 up to about 1400 µM. So high a share suggests a set chosen from earlier hits. The list shows a part of the results. Starred links: 1 amine or outer side, 2 acyl side, 3 side chain; linkers in the order of their positions; H or OH if unused. Positions of bridges follow the written chain, without caps; N, C: chain ends. Non-standard residues stand in square brackets, D forms with d. Residues, ends and D or L forms follow the SMILES beside them. X1 = O=C([C@H](Cc1ccc(C(F)(F)[P+](O)(O)O)cc1)N[*:1])[*:2]; Nle(6-ylidene) = O=C([C@H](CCCC=[*:3])N[*:1])[*:2]; Abu = CC[C@H](N)C(=O)O

This series in a line: literature IC50 values for PDB complexes, PDB-derived complexes (AID 977608). The settings on record: PDB protein-ligand complexes.

Usually IC50 stands for the concentration that gives 50% inhibition. Regarding `CCCCCCCCCCCCCCCn1cc[n+](CC(O)([P+](O)(O)O)[P+](O)(O)O)c1`, the IC50 (protein: Squalene synthase, HsSQS, PDB entry 3wci) is 270 nM (active). For the compound `COc1cnc2[nH]cc(Cc3ccc(NCc4ccc(C(F)(F)F)cc4)nc3)c2c1`, where the note is “protein: Macrophage colony-stimulating factor 1 receptor (C667T, C830S, C907T mutation), PDB entry 4hw7”, the IC50 was 62 nM (active). For `FC(F)(F)c1ccc(CNc2ccc(Cc3c[nH]c4ncccc34)cn2)cc1`, for the setting “protein: Mast/stem cell growth factor receptor Kit, PDB entry 4hvs”, the IC50 was 16 nM (active). On to `S=CNc1ccc2oc(C3=NCCN3)cc2c1`, for which, for the setting “protein: Chitinase A(W275G mutant), PDB entry 3as3”, the IC50 was 160000 nM (active). Regarding `C[C@@H]1NC(=O)[C@@H]2CSSC[C@H](NC(=O)CN)C(=O)N[C@@H](CSSC[C@@H](C(N)=O)NC(=O)[C@H](CCCNC(N)N)NC(=O)[C@H](Cc3c[nH]c4ccccc34)NC1=O)C(=O)N[C@@H](CO)C(=O)N[C@@H](CC(=O)O)C(=O)N1CCC[C@H]1C(=O)N[C@@H](CCCNC(N)N)C(=O)N2`, the IC50 (protein: nicotinic acetylcholine receptor homolog AChBP, PDB entry 2c9t) was 33 nM (active). `CC(C)C[C@H]1NC(=O)[C@@H](Cc2c[nH]c3ccccc23)NC(=O)[C@@H](CCC(N)=O)NC(=O)[C@@H](Cc2c[nH]c3ccccc23)NC(=O)[C@@H](CCC(=O)O)NC(=O)[C@H]2CCCN2C(=O)[C@@H](CO)NC(=O)[C@@H](CCC(=O)O)NC(=O)[C@H](NC(=O)[C@@H](C)NC(=O)CNC(=O)[C@H](N)CCCCN)CSSC[C@H](C(=O)N[C@H](C)C(=O)N[C@H](C)C(=O)O)NC1=O`: the IC50 (protein: gp41 N-peptide, PDB entry 2r3c) is 2200 nM (active). Turning to `CC(=O)NCC(=O)N[C@H](C)C(=O)N[C@@H]1CSSC[C@H](C(=O)N[C@H](C)C(=O)N[C@H](C)C(=O)O)NC(=O)[C@@H](CC(C)C)NC(=O)[C@@H](Cc2c[nH]c3ccccc23)NC(=O)[C@@H](C)NC(=O)[C@@H](Cc2c[nH]c3ccccc23)NC(=O)[C@@H](CCC(=O)O)NC(=O)[C@@H](CCCNC(N)N)NC(=O)[C@@H](Cc2cnc[nH]2)NC(=O)[C@@H](CCCNC(N)N)NC(=O)[C@@H](C)NC(=O)[C@@H](CCC(=O)O)NC1=O`, the IC50 (protein: IQN17, PDB entry 1czq) was 29000 nM (active).

Consider `Cc1c(C(=O)O)cccc1-c1nc2nc(N)nc(OCC3CCCCC3)c2[nH]1`, for which, under “protein: CYCLIN-DEPENDENT KINASE 2, CDK2, PDB entry 4cfu”, the 50% inhibitory concentration (IC50) is 100000 nM (active). Take `CNC(=O)NC(N)NCCC[C@H](NC(=O)Cn1nncc1CO/N=C/c1ccnc2ccccc12)C(=O)N(Cc1ccccc1)Cc1ccccc1` (stereo partly specified): the IC50 (protein: Chitinase B, PDB entry 3wd1) is 22 nM (active). `CNC(=O)NC(N)NCCC[C@H](NC(=O)CN=[N+]=[N-])C(=O)N(Cc1ccccc1)Cc1ccccc1` (stereo partly specified): the IC50 (protein: Chitinase B, PDB entry 3wd2) was 580 nM (active). For `C[C@H](NC(=O)[C@@H](N)CCC(=O)O)C(=O)N[C@@H](CCC(N)=O)C(=O)N[C@@H](Cc1ccc(C(F)(F)[P+](O)(O)O)cc1)C(=O)N[C@@H](CCC(N)=O)C(=O)N1CCC[C@H]1C(=O)O` (H-EAQ[X1]QP-OH), the IC50 (protein: TYROSINE-PROTEIN PHOSPHATASE NON-RECEPTOR TYPE 1, PTP1B, PDB entry 3zmq) is 360 nM (active). As for H-SIGKAFKILGYPD-OH, the IC50 (protein: G Protein Beta:Gamma Heterodimer, PDB entry 1xhm) was 470 nM (active). Regarding H-DVFYPYPYASGS-OH, the IC50 (protein: concanavalin A(ConA), PDB entry 1jyi) is 100000 nM (active). For the compound `CC(C)C[C@H](NC(=O)[C@H](CCCCN)NC(=O)[C@H](CCC(=O)O)NC(=O)[C@H](Cc1ccc(O)cc1)NC(=O)[C@H](C)NC(=O)[C@@H]1CCCN1C(=O)[C@@H]1CCCN1C(=O)[C@H](C)N)C(=O)N[C@@H](CO[P+](O)(O)O)C(=O)N[C@@H](C)C(=O)N[C@@H](CCC(=O)O)C(=O)N[C@@H](CCC(N)=O)C(=O)N[C@@H](CO)C(=O)N1CCC[C@H]1C(=O)N1CCC[C@H]1C(=O)O`, the IC50 (protein: MHC class II molecule HLA-DR1, PDB entry 3l6f) was 102 nM (active). Turning to `CC(C)C[C@H](NC(=O)CNC(=O)[C@@H](NC(=O)[C@@H](NC(=O)[C@H](C)NC(=O)[C@@H]1CCCN1C(=O)[C@@H](N)CC(C)C)C(C)C)C(C)C)C(=O)N[C@@H](CO)C(=O)N1CCC[C@H]1C(=O)NCC(=O)N[C@@H](CCC(=O)O)C(=O)N[C@@H](CCC(N)=O)C(=O)N[C@@H](CCC(=O)O)C(=O)N[C@@H](Cc1ccc(O)cc1)C(=O)O`, the IC50 (protein: HLA-B*3501, PDB entry 1xh3) was 3100 nM (active). `C[C@H](N)C(=O)N[C@@H](Cc1ccc(C(F)(F)[P+](O)(O)O)cc1)C(=O)N[C@@H](C)C(=O)O`: the IC50 (protein: TYROSINE-PROTEIN PHOSPHATASE NON-RECEPTOR TYPE 1, PTP1B, PDB entry 3zmp) is 2130 nM (active). On to `CC[C@H](NC(=O)[C@H](CCCCN)NC(=O)[C@H](CCCN=C(N)N)NC(=O)[C@@H]1CCC/C=C\CCC[C@H](NC(=O)[C@H](CCCN=C(N)N)NC(=O)[C@H](CC(C)C)NC(=O)[C@H](CC(C)C)NC(=O)[C@H](CO)NC(=O)[C@@H]2CCCN2C(=O)[C@@H](NC(=O)[C@H](CC(N)=O)NC(=O)[C@H](CCCCN)NC(C)=O)[C@@H](C)CC)C(=O)N[C@@H](CCC(N)=O)C(=O)N[C@@H](C)C(=O)N[C@@H](Cc2c[nH]cn2)C(=O)N1)C(=O)N[C@@H](CCSC)C(=O)N[C@H](C(=O)O)C(C)C` (Ac-KNIPSLLR[Nle(6-ylidene)]QAH[Nle(6-ylidene)]RK[Abu]MV-OH; staple (Z) 9-13), for which the IC50 (protein: Myosin A tail domain interacting protein, MTIP from Plasmodium falciparum, PDB entry 4mzk) is 4900 nM (active). `CC[C@H](C)[C@H](NC(=O)[C@H](Cc1c[nH]cn1)NC(=O)[C@H](C)NC(=O)[C@H](CCC(N)=O)NC(=O)[C@@H](NC(=O)[C@H](CCCN=C(N)N)NC(=O)[C@@H]1CCC/C=C\CCC[C@H](NC(=O)[C@H](CC(N)=O)NC(=O)[C@H](CCCCN)NC(C)=O)C(=O)N2CCC[C@H]2C(=O)N[C@@H](CO)C(=O)N[C@@H](CC(C)C)C(=O)N1)C(C)C)C(=O)N[C@@H](CCCN=C(N)N)C(=O)N[C@@H](CCCCN)C(=O)N[C@@H](CCCCN)C(=O)N[C@@H](CCSC)C(=O)N[C@H](C(=O)O)C(C)C` (Ac-KN[Nle(6-ylidene)]PSL[Nle(6-ylidene)]RVQAHIRKKMV-OH; staple (Z) 3-7): the IC50 (protein: Myosin A tail domain interacting protein, MTIP from Plasmodium falciparum, PDB entry 4mzj) was 1600 nM (active).

For `Cc1ccc(-c2cnc(Nc3ccc(OCCCN4CCN(C)CC4)cc3)c(C(N)=O)n2)cc1C`, the IC50 (protein: DNA GYRASE SUBUNIT B, PDB entry 4b6c) is 690 nM (active). On to `Nc1ncnc2c1ncn2[C@@H]1O[C@H](CSCC[C@H](N)C(=O)O)[C@@H](O)[C@H]1O`, for which the IC50 (protein: Catechol O-methyltransferase COMT, PDB entry 4pyn) was 30000 nM (active) and the IC50 (protein: Catechol O-methyltransferase COMT, PDB entry 4pyo) was 30000 nM (active). Regarding `Nc1ncnc2c1ncn2[C@@H]1O[C@H](CO[P+](O)(O)O)[C@@H](O)[C@H]1O`, the IC50 was 129000 nM (active) (protein: Bis(5'-adenosyl)-triphosphatase ENPP4, PDB entry 4lqy); 1300 nM (active) (protein: Sus scrofa FRUCTOSE-1,6-BISPHOSPHATASE, PDB entry 1fpi); 440 nM (active) (protein: human liver fructose-1,6-bisphosphatase (FBPase), PDB entry 1fta). In the case of `Nc1ncnc2c1ncn2[C@@H]1O[C@H](CO[P+](O)(O)O[P+](O)(O)OC[C@H]2NC[C@H](O)[C@@H]2O)[C@@H](O)[C@H]1O`, the IC50 (protein: mouse poly(ADP-ribose) glycohydrolase (PARG) catalytic domain, PDB entry 4na4) was 120 nM (active). On to `Nc1ncnc2c1ncn2[C@@H]1O[C@H](CO[P+](O)(O)O[P+](O)(O)N[P+](O)(O)O)[C@@H](O)[C@H]1O`, for which the IC50 (protein: Microcin-J25 export ATP-binding/permease protein McjD, PDB entry 4pl0) is 39500 nM (active). On to `CC#C[C@H]1CN(S(=O)(=O)c2ccc(N)nc2)CCN1c1ccc([C@](O)(CCCC)C(F)(F)F)cc1`, for which the IC50 (protein: Glucokinase regulatory protein hGKRP, PDB entry 4ohk) is 5 nM (active). On to `NC(=O)c1ccc(Nc2nc(N)c(C(O)c3cccnc3)s2)cc1` (stereo unspecified), for which the IC50 (protein: Cyclin-dependent kinase 2, PDB entry 3rk7) was 200 nM (active). In the case of `Nc1nc(Nc2ccc(C(=O)O)cc2)sc1C(O)c1cccnc1` (stereo unspecified), the concentration for half-maximal inhibition (IC50) (protein: Cyclin-dependent kinase 2, PDB entry 3rk5) was 4000 nM (active). Turning to `Nc1nc(Nc2ccccc2)sc1C(O)c1ccccc1` (stereo unspecified), the IC50 (protein: Cyclin-dependent kinase 2, PDB entry 3qtr) was 930 nM (active).

As for `Nc1nc(Nc2ccccc2)sc1C(O)c1cccnc1` (stereo unspecified), the IC50 (protein: Cyclin-dependent kinase 2, PDB entry 3qtw) was 650 nM (active).
